Results reported in PubChem BioAssay (NCI).
About 83,000 compounds went through this panel and 20% of them were active in at least one assay; those are over-represented in the sample as a whole.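 In brief: 96-well plates, 48 h treatment, single concentration, percent growth endpoint.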 The source made the active and inactive calls. The calls were made as follows: active = growth percent below 10; inactive = the rest.

Key:
Assay in all cases: NCI-60 one-dose screen, 48 h (100 = growth as untreated, 0 = no growth, -100 = all killed)
Details in all cases: 10 µM unless noted
[1] = tested on: T-47D breast
[2] = tested on: BT-549 breast
[3] = tested on: MDA-MB-435 melanoma
[4] = tested on: SW-620 colon
[5] = tested on: MCF7 breast
[6] = tested on: HCT-116 colon
[7] = tested on: HCC-2998 colon
[8] = tested on: KM12 colon

Measured: growth

C[C@]12CC[C@@H]3c4ccc(O)cc4CC[C@H]3[C@@H]1C[C@H](O)[C@@H]2O
active: [8] -72.2%
inactive: [1] 128% | [2] 95.2% | [3] 92.5% | [4] 90.1% | [5] 108% | [6] 92.8% | [7] 107%

CCCCC[C@H]1CC=C2C(=O)C(Cl)=C[C@@H]2CC=CCCCC(=O)O[C@@H](CCCCC)CC=C2C(=O)C(Cl)=C[C@@H]2CC=CCCCC(=O)O[C@@H](CCCCC)CC=C2C(=O)C(Cl)=C[C@@H]2CC=CCCCC(=O)O1
inactive: [1] 61% [8 µM] | [2] 67.6% [8 µM] | [3] 25.1% [8 µM] | [4] 16.5% [8 µM] | [5] 29.9% [8 µM] | [6] 11.4% [8 µM] | [7] 99.1% [8 µM] | [8] 91.2% [8 µM]

Brc1cnc2[nH]cc(-c3nnc(-c4ccccc4)o3)c2c1
inactive: [1] 56.5% | [2] 82% | [3] 78% | [4] 86.4% | [5] 63.6% | [6] 55.7% | [7] 104% | [8] 68.9%

c1cnc2[nH]cc(-c3csc(-c4cn(CCCN5CCCCC5)c5ccccc45)n3)c2c1
inactive: [1] 63.1% | [2] 90.9% | [5] 22.2% | [6] 60.6% | [7] 87.6% | [8] 63.3%
active: [3] 1.72% | [4] -47.4%

Cc1ccc(NC2CC(=O)N(c3c(C)cc(C)cc3C)C2=O)c(C)c1 (stereo not given)
inactive: [1] 99.4% | [2] 113% | [3] 103% | [4] 101% | [5] 92.9% | [6] 105% | [7] 112% | [8] 102%

COC(=O)[C@]12CC[C@@H](C)[C@H](C)[C@@H]1C1=CC(=O)[C@@H]3[C@@]4(C)C[C@@H](OC(C)=O)[C@H](OC(C)=O)[C@@](C)(COC(C)=O)[C@@H]4C(=O)C[C@@]3(C)[C@]1(C)CC2
inactive: [1] 45.1% | [2] 17.8% | [3] 57.8% | [4] 50.2% | [5] 42.5% | [6] 22.6% | [7] 68.7% | [8] 44.7%

CC[C@H](CC[C@@H](C)[C@H]1CC[C@H]2[C@@H]3/C(=C/c4cccnc4)C(=O)C4=CC(=O)CC[C@]4(C)[C@H]3CC[C@]12C)C(C)C
inactive: [1] 47.7% | [2] 91.3% | [3] 99.7% | [4] 93.7% | [5] 51% | [6] 61.9% | [7] 98.8% | [8] 97.1%

COc1ccc(C2c3ccccc3NC(=O)N2C2CCN(C)CC2)c(OC)c1 (stereo not given)
inactive: [1] 100% | [2] 107% | [3] 72% | [4] 101% | [5] 78.1% | [6] 107% | [7] 105% | [8] 99.6%

O=c1c(CNc2ccc(S(=O)(=O)Nc3nccs3)cc2)coc2ccccc12
inactive: [1] 94.3% | [2] 99.5% | [3] 112% | [4] 101% | [5] 110% | [6] 100% | [7] 105% | [8] 111%

Oc1cc(/C=C/c2nc(N3CCOCC3)c3cc(Cl)c(Cl)cc3n2)cc(O)c1O
inactive: [1] 94.9% | [2] 95.5% | [3] 106% | [4] 107% | [5] 106% | [6] 104% | [7] 104% | [8] 111%

O=C1CCCC=CC[C@H]2C=C(Cl)C(=O)C2=CC[C@H](CCCCC(F)(F)F)OC(=O)CCCC=CC[C@H]2C=C(Cl)C(=O)C2=CC[C@H](CCCCC(F)(F)F)OC(=O)CCCC=CC[C@H]2C=C(Cl)C(=O)C2=CC[C@H](CCCCC(F)(F)F)O1
inactive: [1] 71.2% [6.25 µM] | [2] 78.5% [6.25 µM] | [3] 30.6% [6.25 µM] | [4] 17.3% [6.25 µM] | [5] 30.5% [6.25 µM] | [7] 98.5% [6.25 µM] | [8] 94.3% [6.25 µM]
active: [6] 7.18% [6.25 µM]

COc1cc2ncnc(Nc3ccc(Oc4ccnc(C)c4)c(C)c3)c2cc1NC(=O)CC1CCSS1 (stereo not given)
active: [1] -66% | [2] -48.4% | [3] -33.4% | [4] -33.7% | [5] -69.6% | [6] -65.5% | [7] -88.6% | [8] -68.8%

N#CCCCCCn1c2ccccc2c2c3[nH]c(=O)[nH]c(=O)c3c3c4ccccc4n(CCCCCC#N)c3c21
inactive: [1] 22.9% | [2] 32% | [3] 36.8% | [4] 61.4% | [5] 45.3% | [6] 28.2% | [7] 53.8% | [8] 23.8%

CC1(C)C(=O)/C(=C\c2ccccn2)C[C@]2(C)[C@H]3CC[C@@H]4[C@@H](C(=O)/C=C/c5ccccn5)CC[C@@]4(C)[C@]3(C)CC[C@@H]12
inactive: [5] 12%
active: [1] 3.15% | [2] -13.6% | [3] 4.49% | [4] 0.595% | [6] -69.6% | [7] -79.7% | [8] -76.2%

COc1cccc(-c2nn(-c3ccccc3)cc2-c2ccnc(NCCCNS(=O)(=O)c3ccc(Br)cc3)c2)c1
inactive: [1] 18.5% | [2] 73% | [3] 54.3% | [4] 69.7% | [5] 29.6% | [6] 40.8% | [7] 46% | [8] 44.1%

COc1ccccc1CNc1nc(N)nc2[nH]c3ccc(O)cc3c12
inactive: [1] 32.1% | [2] 62.8% | [4] 25.9% | [5] 19.2% | [6] 31% | [7] 67% | [8] 22.4%
active: [3] -27.6%

CCCCn1c(-c2ccc(O)cc2)cn2c3c(=O)[nH]c(=O)n(C)c3nc12
active: [3] -13.1%
inactive: [1] 64.6% | [2] 76.5% | [4] 36.6% | [5] 41.7% | [6] 45.4% | [7] 72.3% | [8] 59.9%

COc1ccc(NC(=S)N/N=C/c2ccccc2SSCCC(=O)OC[C@H]2O[C@H](O)[C@H](O)[C@@H](O)[C@@H]2O)cc1
inactive: [1] 66% | [2] 68.9% | [3] 52.8% | [4] 93.5% | [5] 44.7% | [6] 72.9% | [7] 94.2% | [8] 63.3%

Oc1ccc(CCC2CCCC(CCc3ccc(OCCF)cc3)N2)cc1 (stereo not given)
inactive: [1] 72.8% | [2] 96.4% | [3] 99.5% | [4] 112% | [5] 89% | [6] 86% | [7] 88.4% | [8] 104%

Cc1ccc2oc(=O)cc(-c3sc(N4CCCCC4)nc3-c3ccccc3)c2c1
inactive: [1] 76.8% | [2] 91.2% | [3] 103% | [4] 96.5% | [5] 70.5% | [6] 89% | [7] 99.3% | [8] 94.8%

CC(=O)c1c(C)[nH]c(-c2nc3ccc(N4CCN(C)CC4)cc3[nH]2)c1-c1ccc(OCC2CCOCC2)cc1
inactive: [1] 29.1% | [2] 57.1% | [3] 23.5% | [4] 50.6% | [6] 19.8% | [7] 31.7% | [8] 34.2%
active: [5] 6.13%

Clc1ccccc1-c1nc(Nc2nc3ccccc3s2)nc(C(Cl)(Cl)Cl)n1
inactive: [1] 38.7% | [2] 84.2% | [3] 49% | [4] 39.5% | [5] 32.6% | [6] 19.1% | [7] 54.1% | [8] 31.3%

CC(C)(C)n1cc(-c2ccnc(NCCCNS(=O)(=O)c3ccc(Cl)cc3)c2)c(-c2cccc(F)c2)n1
inactive: [1] 46.5% | [2] 74.7% | [3] 85.6% | [4] 70.2% | [5] 60.5% | [6] 51.9% | [7] 63.4% | [8] 60.5%

C/C(=N\Nc1cc(C)c2ccccc2n1)c1ccccn1
inactive: [1] 16.5% | [2] 24.1%
active: [3] -90.9% | [4] 7.9% | [5] -82.9% | [6] -76.2% | [7] 4.77% | [8] 4.67%

O=S(=O)(NCCNc1cc(-c2cn(-c3ccccc3)nc2-c2cccc(O)c2)ccn1)c1ccc(C(F)(F)F)cc1
active: [7] 8.21%
inactive: [1] 18.3% | [2] 65.2% | [3] 42.4% | [4] 64.8% | [5] 25.9% | [6] 28.4% | [8] 46.5%

Cc1ccccc1-c1nc(C(Cl)Cl)nc2cc(-c3ccccc3)nn12
inactive: [1] 40.1% | [2] 92.9% | [3] 56.6% | [4] 53.5% | [5] 64% | [6] 55% | [7] 69.2% | [8] 36.5%

COc1cc2nc(Cl)nc(Nc3cccc(C(=O)/C=C/c4ccc(Br)cc4)c3)c2cc1OC
inactive: [1] 72.4% | [2] 79.7% | [3] 89.6% | [4] 15.1% | [5] 31.7% | [6] 15.8% | [7] 104% | [8] 78.1%

O=C1c2cc3c(cc2-c2c1c1ccc(Cl)cc1c(=O)n2C[C@H](O)[C@@H](O)[C@H](O)CO)OCO3
active: [1] -8.86% | [2] -1.82% | [3] -39.2% | [4] 2.65% | [5] 1.66% | [8] 7.14%
inactive: [6] 11.1% | [7] 16.3%

N#CC1=C(N)Oc2c(sc3c(F)cccc23)C1c1ccc(Cl)cc1 (stereo not given)
active: [3] -32%
inactive: [1] 33.2% | [2] 19.4% | [4] 26.9% | [5] 14.8% | [6] 14.4% | [7] 87.7% | [8] 33.9%

N=C(N)c1ccc(S(N)(=O)=O)cc1
inactive: [1] 101% | [2] 94.2% | [3] 98.5% | [4] 105% | [5] 99.4% | [6] 93.9% | [7] 93.9% | [8] 106%
